Test results reported in PubChem BioAssay AID1159580 (chemical genetic matrix, 2015).
Values joined by “and” are separate entries in the source; they are usually repeats but may differ in a detail not shown here. Equal entries are not always repeated. Hit rate of the full screen: of about 5,500 compounds, about 2,000 (36%) were called active. Not shown: some 18% with an inconclusive outcome. Rule as the data show it: active = normalized growth mostly below about 0.91 (no sharp cut-off); inconclusive = no clear call, values can overlap the other calls; inactive = mostly above about 0.92. The list shows a part of the results.

Assay: chemical genetic growth profiling, strain panel (AID 1159580);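 also: tested at 20 µM; growth read once vehicle control cultures reached saturation at 30 °C; 1 = growth at the plate median or of vehicle wells; lower values mean less growth of the strain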
Conditions: S. cerevisiae deletion strains, growth OD

Measured: normalized growth

CN(C)CCC=C1c2ccccc2CCc2ccccc21
inactive: locus YAL013W, strain DEP1, stronger effect = lower value 0.992 | locus YAL030W, strain snc1, stronger effect = lower value 0.995 | locus YAL040C, strain CLN3, stronger effect = lower value 1 | locus YBL061C, strain skt5, stronger effect = lower value 0.991 | locus YBR009C, strain hhf1, stronger effect = lower value 0.913 | locus YBR021W, strain FUR4, stronger effect = lower value 1 | locus YBR023C, strain chs3, stronger effect = lower value 0.975 | locus YBR171W, strain sec66, stronger effect = lower value 0.969 | locus YBR229C, strain ROT2, stronger effect = lower value 1 | locus YBR231C, strain swc5, stronger effect = lower value 1 | locus YBR279W, strain paf1, stronger effect = lower value 0.958 | locus YCL011C, strain gbp2, stronger effect = lower value 0.946 | locus YCL016C, strain dcc1, stronger effect = lower value 0.958 | locus YCL029C, strain bik1, stronger effect = lower value 1 | locus YCL061C, strain MRC1, stronger effect = lower value 0.993 | locus YCL069W, strain vba3, stronger effect = lower value 0.987 | locus YCR088W, strain abp1, stronger effect = lower value 0.953 | locus YDL005C, strain med2, stronger effect = lower value 0.993 | locus YDL035C, strain GPR1, stronger effect = lower value 1.02 | locus YDL040C, strain nat1, stronger effect = lower value 0.989 | locus YDL074C, strain BRE1, stronger effect = lower value 0.999 | locus YDL101C, strain DUN1, stronger effect = lower value 1.01 | locus YDL134C, strain PPH21, stronger effect = lower value 0.998 | locus YDL185W, strain tfp1, stronger effect = lower value 1 | locus YDL192W, strain arf1, stronger effect = lower value 0.996 | locus YDR001C, strain nth1, stronger effect = lower value 0.963 | locus YDR069C, strain doa4, stronger effect = lower value 0.955 | locus YDR101C, strain arx1, stronger effect = lower value 0.995 | locus YDR159W, strain sac3, stronger effect = lower value 0.962 | locus YDR162C, strain NBP2, stronger effect = lower value 1.02 | locus YDR195W, strain ref2 1.07 | locus YDR297W, strain sur2, stronger effect = lower value 0.975 | locus YDR318W, strain mcm21, stronger effect = lower value 1 | locus YDR334W, strain swr1, stronger effect = lower value 0.98 | locus YDR335W, strain msn5, stronger effect = lower value 0.973 | locus YDR363W, strain ESC2, stronger effect = lower value 1 | locus YDR388W, stronger effect = lower value 1 | locus YDR392W, strain spt3, stronger effect = lower value 0.922 | locus YDR502C, strain sam2, stronger effect = lower value 0.992 | locus YEL003W, strain gim4, stronger effect = lower value 0.978 | locus YEL037C, strain rad23, stronger effect = lower value 0.984 | locus YEL061C, strain CIN8 (second series), stronger effect = lower value 0.988 | locus YEL061C, strain CIN8, stronger effect = lower value 1.01 | locus YER002W, strain NOP16, stronger effect = lower value 1.01 | locus YER016W, strain bim1, stronger effect = lower value 0.951 | locus YER110C, stronger effect = lower value 1 | locus YER111C, strain swi4, stronger effect = lower value 0.97 | locus YER155C, strain BEM2 (second series), stronger effect = lower value 1 | locus YER155C, strain BEM2, stronger effect = lower value 1 | locus YER167W, strain BCK2, stronger effect = lower value 1.01 | locus YFR010W, strain ubp6, stronger effect = lower value 0.94 | locus YGL078C, strain dbp3, stronger effect = lower value 0.986 | locus YGL086W, strain mad1, stronger effect = lower value 1 | locus YGL167C, strain pmr1, stronger effect = lower value 0.995 | locus YGL173C, strain kem1, stronger effect = lower value 0.966 | locus YGL227W, strain vid30, stronger effect = lower value 0.994 | locus YGL240W, strain doc1, stronger effect = lower value 0.999 | locus YGL248W, strain PDE1, stronger effect = lower value 1.01 | locus YGL253W, strain hxk2, stronger effect = lower value 0.953 | locus YGR078C, strain PAC10, stronger effect = lower value 1 | locus YGR135W, strain pre9, stronger effect = lower value 0.994 | locus YGR229C, strain SMI1, stronger effect = lower value 0.975 | locus YGR252W, strain gcn5, stronger effect = lower value 0.944 | locus YHR013C, strain ard1, stronger effect = lower value 0.875 | locus YHR030C, strain SLT2, stronger effect = lower value 1.01 and 1.08 | locus YHR079C, strain IRE1 (second series), stronger effect = lower value 0.994 | locus YHR079C, strain IRE1, stronger effect = lower value 1.05 | locus YHR094C, strain hxt1, stronger effect = lower value 0.992 | locus YHR129C, strain ARP1, stronger effect = lower value 1.01 | locus YHR142W, strain chs7, stronger effect = lower value 0.919 | locus YHR200W, strain rpn10, stronger effect = lower value 0.995 | locus YIL066C, strain RNR3, stronger effect = lower value 1.02 | locus YIL073C, strain SPO22, stronger effect = lower value 1.05 | locus YIL125W, strain kgd1, stronger effect = lower value 0.997 | locus YIR030C, strain dcg1, stronger effect = lower value 0.992 | locus YJL092W, strain hpr5, stronger effect = lower value 0.979 | locus YJL095W, strain BCK1 (second series), stronger effect = lower value 0.978 | locus YJL095W, strain BCK1, stronger effect = lower value 1.01 and 1.05 | locus YJL115W, strain asf1, stronger effect = lower value 0.974 | locus YJL129C, strain trk1, stronger effect = lower value 1.01 | locus YJL134W, strain LCB3, stronger effect = lower value 1.01 | locus YJL154C, strain vps35, stronger effect = lower value 0.975 | locus YJL164C, strain tpk1, stronger effect = lower value 0.974 | locus YJL166W, strain qcr8, stronger effect = lower value 0.988 | locus YJL168C, strain set2, stronger effect = lower value 1.01 | locus YJL187C, strain SWE1 (second series), stronger effect = lower value 1.01 | locus YJL187C, strain SWE1, stronger effect = lower value 0.985 | locus YJR043C, strain POL32, stronger effect = lower value 1.01
active: locus YAL021C, strain ccr4, stronger effect = lower value 0.896 | locus YAL026C, strain drs2, stronger effect = lower value 0.894 | locus YDR137W, strain rgp1, stronger effect = lower value 1.19 [resistant] | locus YER015W, strain faa2, stronger effect = lower value 0.913 | locus YHR027C, strain rpn1, stronger effect = lower value 0.864
